# Assay outcomes deposited in PubChem BioAssay by The Scripps Research Institute Molecular Screening Center.
# Only some compounds are listed: those with a hit (about 2.3% of all), similar ones and a draw of the others.
# CHRM1 agonist = human M1 muscarinic receptor agonists, primary screen, Fluo-8 calcium fluorescence, CHO-K1 cells, HTS | Muscarinic acetylcholine receptor M1 (Homo sapiens), P11229 | CHO-K1 hM1, agonist mode; 0% DMSO, 100% acetylcholine EC100 | activation, % at 3 µM | 360,000 tested, 0.33% active | AID 588814, 2011;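 active means activation above the run's mean compound activation plus 3 SD, cut at about 16% in these data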;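 further: peak over basal fluorescence ratio within a 140 s kinetic read after compound addition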
# Target sequence (P11229 whole entry, looked up): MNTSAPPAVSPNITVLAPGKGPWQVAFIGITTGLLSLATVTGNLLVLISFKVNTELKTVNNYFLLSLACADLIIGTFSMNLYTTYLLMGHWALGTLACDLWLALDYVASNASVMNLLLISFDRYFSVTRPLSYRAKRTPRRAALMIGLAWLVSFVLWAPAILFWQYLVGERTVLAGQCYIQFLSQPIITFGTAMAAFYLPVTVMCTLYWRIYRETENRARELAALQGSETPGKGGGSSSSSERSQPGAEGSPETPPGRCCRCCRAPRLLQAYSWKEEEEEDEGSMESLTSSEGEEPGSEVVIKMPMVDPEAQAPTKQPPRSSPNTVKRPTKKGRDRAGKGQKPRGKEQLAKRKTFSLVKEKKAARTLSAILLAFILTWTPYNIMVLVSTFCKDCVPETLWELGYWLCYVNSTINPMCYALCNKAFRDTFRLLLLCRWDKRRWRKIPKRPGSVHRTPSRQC
# CHO-K1 Ca PAM = nonselective calcium activators in parental CHO-K1 cells, primary screen, counter-screen for M1 PAM project, cell-based, Fluo-8 calcium fluorescence, full deck, 1536-well | ATP EC20; 0% at ATP EC20, 100% at ATP max | activation, % at 3 µM | 360,000 tested, 0.02% active | AID 602247, 2012;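 active means activation above the run cutoff, the mean activation of all test compounds plus 3 SD, cut at about 40% in these data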;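 further: peak over basal fluorescence ratio in a 140 s read after ATP addition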
# CHO-K1 Ca antag = M1 antagonist counterscreen hit in parental CHO-K1 cells; ATP-induced calcium, Fluo-8 fluorescence; inhibition, % at 3 µM; 360,000 tested, 0.6% active;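 active means inhibition above a per-plate cutoff, the plate's mean sample inhibition plus 3 SD, cut at about 24% in these data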;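 further: 0% = DMSO plus EC80 ATP and 100% = DMSO alone without ATP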
# M1 antag = human M1 muscarinic receptor antagonists, primary screen, CHO-K1 cells, Fluo-8 calcium fluorescence, 1536-well. Muscarinic acetylcholine receptor M1 (Homo sapiens), P11229. CHO-K1 hM1, ACh EC80 antagonist. inhibition, % at 3 µM. 360,000 tested, 1.3% active. AID 588852, 2011;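 active means percent inhibition above its own plate's cutoff, namely the mean of that plate's compound wells plus 3 SD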;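 further: peak over basal fluorescence ratio during 140 s after agonist addition; 0% = ACh EC80 plus DMSO and 100% = DMSO alone without agonist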
# CHO-K1 Ca ag = counter-screen for M1 agonists: effect in parental CHO-K1 cells | Fluo-8 calcium fluorescence; scaled to maximal ATP response, vehicle zero | activation, % at 3 µM | 360,000 tested, 0.48% active | AID 602248, 2012; in the data active means activation above about 15%;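 further: untransfected CHO-K1 host cells lacking M1 receptor as counterscreen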
# M1 PAM = human M1 muscarinic receptor positive allosteric modulators, primary screen, CHO-K1 cells, Fluo-8 calcium fluorescence, 1536-well. AID 588819, 2011. 360,000 tested, 0.088% active. Muscarinic acetylcholine receptor M1 (Homo sapiens), P11229. CHO-K1 hM1, ACh EC20; 0% = ACh EC20, 100% = maximal ACh. activation, % at 3 µM; in the data active means activation above about 19%, passing the limit was not always enough
# Active calls of the source: *; · = no result shown.
SMILES,CHRM1 agonist,CHO-K1 Ca PAM,CHO-K1 Ca antag,M1 antag,CHO-K1 Ca ag,M1 PAM
CC(C)C(NC(=O)c1ccc(C(C)(C)C)cc1)C(=O)NCc1ccccn1 (stereo not given),-8,-15,-8,55*,0,-30
COc1ccccc1/C=C/C=N/n1c(-c2ccc(Cl)cc2)n[nH]c1=S,0,-16,53*,-27,-1,12
S=C(NCc1ccco1)NCc1ccco1,-3,12,-9,-18,0,11
C=CCc1cc(Cl)ccc1OCCOCCNC(C)CC (stereo not given),-8,-2,-9,38*,3,-24
Cc1c(C(=O)N2CCN(c3ccccn3)CC2)oc2c1C(=O)CC(C)(C)C2,0,1,-10,10,7,-10
CCN(Cc1ccccc1)S(=O)(=O)c1ccc(C(=O)N(CCCN(C)C)c2nc3cc4c(cc3s2)OCCO4)cc1,-4,-2,11,21*,10,-16
CCCNC(=O)COc1coc(CN2CCN(c3cccc(Cl)c3)CC2)cc1=O,-4,8,-9,5,3,-1
CC(C)C(O)(C#CCN1CCCCC1)c1ccccc1 (stereo not given),-9,11,-11,99*,2,-24
CN(c1ccccc1)S(=O)(=O)c1ccc(Cl)c(C(=O)Nc2ccccc2N2CCOCC2)c1,-3,6,4,5,0,3
C(=C\c1ccco1)/C=N/n1cnnc1,2,-9,26*,-5,0,10
O=C(COC(=O)CNC(=O)C1CCCCC1)NCc1ccc(Cl)cc1,-2,-1,-1,-2,0,-2
CN(C)CCCCOc1ccccc1-c1ccccc1,-6,-7,24*,18*,0,-20
CC1(C)N=C(SCC(=O)Nc2ccc(Cl)cc2Cl)C(c2ccccc2)=N1,-3,3,-6,-4,0,0
Cc1cc(OCC(O)CN(C)C(=O)C(C)Oc2ccccc2)ccc1Cl (stereo not given),0,7,6,-4,4,4
CCCNC(=O)C1(C)CCCN(C(=O)c2ccc3snnc3c2)C1 (stereo not given),-4,5,-10,1,0,1
Cc1ccc(OC(C)C(=O)Nc2ccc(S(=O)(=O)N3CCOCC3)cc2)cc1 (stereo not given),22*,26,-10,1,11,5
CCCCN1/C(=C/c2ccc3ccccc3[n+]2CC)Sc2ccccc21,26*,7,22,44*,19*,-19
COCCNCC(=O)N1c2ccccc2Sc2ccccc21,-9,-8,0,90*,0,-29
CN(C)CCCN(C(=O)c1cc(Cl)sc1Cl)c1nc2cc3c(cc2s1)OCO3,-4,-2,-4,96*,2,-24
CN(C)c1ccc(CC(=O)N2CCCC(c3cc(C(=O)Nc4ccc(C(C)(C)C)cc4)no3)C2)cc1 (stereo not given),3,8,9,29*,5,-11
CCN1/C(=C/c2ccc3ccccc3[n+]2CC)C=Cc2ccccc21,2,-1,32*,48*,6,-11
CN(C)c1cccc(C(=O)OCC(=O)Nc2ccccc2Sc2ccccc2)c1,-6,-14,31*,18,-1,-11
CC(C)c1ccc(OCC(O)CNC(C)c2ccccc2)cc1 (stereo not given),-3,24,-8,9,21*,2
CN(C)CCCCCNCCCNC(=O)/C=N\O,-4,1,-8,-25,0,10
CC12CCC3c4cc(CN5CCOCC5)c(O)cc4CCC3C1CCC2=O (stereo not given),-6,-4,-7,-6,0,1
SMILES,CHRM1 agonist,CHO-K1 Ca PAM,CHO-K1 Ca antag,M1 antag,CHO-K1 Ca ag,M1 PAM
CC(=O)N1CCc2ccc(S(=O)(=O)N3CCc4ccccc43)cc21,-3,-17,13,35*,10,-20
O=C(NCCCO)c1c(O)c2cccc3c2n(c1=O)CCC3,-7,17,-12,-15,1,13
CC(=O)c1cc(Cl)ccc1OCc1cccc(S(=O)(=O)N2CCOCC2)c1,3,-4,6,31*,16*,-16
CCOP(=O)(OCC)C(NC(=O)Nc1ccc(Cl)cc1)c1ccccc1 (stereo not given),-5,24,-4,4,2,4
N#Cc1c(N2CCN(c3ccc(F)cc3)CC2)nc(N)c2c(N)nc3c(c12)CC(=O)N3C1CC1,0,7,4,31*,6,-8
CN(c1ccccc1)S(=O)(=O)c1ccc2c(c1)oc(=O)n2C,-8,-1,-4,-4,1,-3
O=C(c1[nH]ncc1-c1ccccc1)C1CO1 (stereo not given),-1,17,5,-11,19*,9
Cc1c(C(=O)N(C)C2CC(C)(C)NC(C)(C)C2)oc2c(F)cccc12,-4,13,-5,-1,1,1
O=S(=O)(c1cccc2cccnc12)N1CCOCC1,-3,12,-2,-4,0,2
CC(C)Cc1ccc(C(C)C(=O)Nc2ccccc2O)cc1 (stereo not given),36*,-8,46*,69*,38*,-17
COc1ccc(N2C(=O)CC(NNC(=O)c3cccnc3)C2=O)cc1 (stereo not given),-4,17,-5,3,1,0
C/C=C/c1ccc(OCC(=O)Nc2ccncc2)c(OC)c1,-1,-1,17,14,15*,-9
Cc1ccc(NC(=O)CN2C(=O)NC3(CCCc4ccccc43)C2=O)c([N+](=O)[O-])c1 (stereo not given),-2,6,2,-14,0,-6
CN(C)CCOc1ccccc1C(C)(C)C,-6,13,3,57*,0,-20
COc1cccc(CN2CCCC(C(=O)c3ccc4c(c3)OCO4)C2)c1OC (stereo not given),-11,16,-13,57*,1,-26
CC[C@]12c3[nH]c4ccc(OC)cc4c3CCN1C(=O)C(CC(=O)NCc1ccco1)C[C@@H]2C(=O)N1CCN(C(=O)c2ccco2)CC1 (stereo not given in full),-5,18,1,-5,0,6
CCC(=O)N(Cc1ccco1)C1CC(=O)N(c2ccccc2)C1=O (stereo not given),-2,0,6,2,0,7
CCCCN(C(=O)CN1C(=O)C2CCCCC2C1=O)c1c(N)n(CCC)c(=O)[nH]c1=O (stereo not given),-3,-5,-2,-3,1,1
